Activity calls are given as the source filed them.
Tests used:
[1] = E. coli DRC41 culture turbidity changes, primary screen, E. coli filamentation inducer project, strain DRC41, OD650, 48 h (AID 1152);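 note: E. coli MC1000 strain DRC41 lacking acrAB efflux pump and sulA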; conditions: E. coli DRC41 (acrAB sulA), higher = more signal, called active from +8 up or from −8 down
[2] = small-molecule binders of probe aLefty1, primary screen, biochemical, small-molecule microarray, 635/667 nm fluorescence (AID 1153); conditions: higher = more signal;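 note: score merges spot fluorescence with signal-to-noise ratio from the scanned slide images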
[3] = PSAC antagonists in infected red cells, primary screen, cell-based, P. falciparum Indochina, OD700, 1 h (AID 1154); conditions: P. falciparum Indochina infected RBC osmotic lysis, higher = more signal, called active from +8 up or from −8 down
[4] = PSAC antagonists in infected red cells, primary screen, cell-based, P. falciparum Indochina, OD700, 2 h (AID 1155);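 note: lysis reports solute entry through the parasite surface anion channel PSAC; channel blockers reduce lysis of infected cells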; conditions: P. falciparum Indochina infected erythrocytes, osmotic lysis OD700; higher = more signal, called active from +8 up or from −8 down
[5] = osmotic lysis modulators in infected erythrocytes, primary screen, PSAC antagonist project, cell-based, P. falciparum Indochina, OD700, 3 h (AID 1156); conditions: higher = more signal, called active from +8 up or from −8 down
[6] = PSAC antagonists in infected red cells, primary screen, cell-based, P. falciparum Indochina, OD700, 18 h (AID 1157); conditions: P. falciparum Indochina infected erythrocytes, osmotic lysis OD700, 18 h; higher = more signal, called active from +8 up or from −8 down
[7] = modulators of S6 phosphorylation in cells, primary screen, cell-based, A549, cytoblot, luminescence, serum-stimulated (AID 1158); conditions: A549 phospho-S6 cytoblot, 5 h, higher = more signal;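 note: serum-stimulated A549 lung adenocarcinoma cells; signal is phosphorylated S6 detected by cytoblot immunostaining with HRP secondary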
[8] = molecular target: NADPH oxidase 2 (Homo sapiens) (UniProt P04839); assay: NOX2-dependent H2O2 signal modulators, primary screen, NOX inhibitor project, cell-based, HEK293-NOX2, PMA-stimulated, Amplex Red fluorescence (AID 1159); conditions: 45 min, higher = more signal, called active from +8 up or from −8 down; note: test concentration not given here
NADPH oxidase 2 (Homo sapiens), sequence (P04839 whole entry, looked up): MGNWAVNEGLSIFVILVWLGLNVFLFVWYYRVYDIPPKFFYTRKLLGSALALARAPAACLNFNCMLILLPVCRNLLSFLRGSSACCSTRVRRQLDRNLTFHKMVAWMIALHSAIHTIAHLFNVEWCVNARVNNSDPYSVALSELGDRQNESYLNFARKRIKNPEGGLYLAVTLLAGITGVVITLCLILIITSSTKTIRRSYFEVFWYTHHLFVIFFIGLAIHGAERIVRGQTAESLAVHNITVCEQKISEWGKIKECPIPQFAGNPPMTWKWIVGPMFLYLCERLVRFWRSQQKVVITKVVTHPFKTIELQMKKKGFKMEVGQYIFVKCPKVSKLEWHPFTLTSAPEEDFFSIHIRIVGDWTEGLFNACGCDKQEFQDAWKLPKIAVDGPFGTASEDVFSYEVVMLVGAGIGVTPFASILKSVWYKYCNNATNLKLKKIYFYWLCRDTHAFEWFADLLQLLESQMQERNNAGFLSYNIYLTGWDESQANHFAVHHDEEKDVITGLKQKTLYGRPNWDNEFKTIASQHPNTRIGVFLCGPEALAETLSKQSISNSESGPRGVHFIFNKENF

[9] = molecular target: NADPH oxidase 4 (Homo sapiens) (UniProt Q9NPH5); assay: NOX4-dependent H2O2 signal modulators, primary screen, NOX inhibitor project, cell-based, HEK293-NOX4, tetracycline-induced, Amplex Red fluorescence (AID 1160); conditions: 45 min, higher = more signal, called active from +8 up or from −8 down
NADPH oxidase 4 (Homo sapiens), sequence (Q9NPH5 whole entry, looked up): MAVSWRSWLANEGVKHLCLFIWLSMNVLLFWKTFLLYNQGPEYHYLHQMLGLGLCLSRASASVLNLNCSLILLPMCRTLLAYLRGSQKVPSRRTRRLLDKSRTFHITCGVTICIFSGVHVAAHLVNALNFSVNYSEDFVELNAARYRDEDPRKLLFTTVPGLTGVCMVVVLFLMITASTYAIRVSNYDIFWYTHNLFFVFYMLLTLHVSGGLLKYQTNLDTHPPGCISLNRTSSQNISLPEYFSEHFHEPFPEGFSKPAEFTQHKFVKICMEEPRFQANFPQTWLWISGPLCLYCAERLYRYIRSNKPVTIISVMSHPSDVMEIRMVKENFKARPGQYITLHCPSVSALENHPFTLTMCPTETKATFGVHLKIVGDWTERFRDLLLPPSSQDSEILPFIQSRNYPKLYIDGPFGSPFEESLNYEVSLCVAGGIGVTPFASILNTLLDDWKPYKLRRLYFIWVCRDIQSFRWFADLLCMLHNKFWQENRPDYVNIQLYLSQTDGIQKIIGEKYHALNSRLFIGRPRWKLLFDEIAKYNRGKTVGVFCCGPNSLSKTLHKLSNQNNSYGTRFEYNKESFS

[10] = molecular target: NADPH oxidase 5 (Homo sapiens) (UniProt Q96PH1); assay: NOX5-dependent H2O2 signal modulators, primary screen, NOX inhibitor project, cell-based, HEK293-NOX5, Amplex Red fluorescence (AID 1161); conditions: HEK293-NOX5, ionomycin, 45 min, higher = more signal
NADPH oxidase 5 (Homo sapiens), sequence (Q96PH1 whole entry, looked up): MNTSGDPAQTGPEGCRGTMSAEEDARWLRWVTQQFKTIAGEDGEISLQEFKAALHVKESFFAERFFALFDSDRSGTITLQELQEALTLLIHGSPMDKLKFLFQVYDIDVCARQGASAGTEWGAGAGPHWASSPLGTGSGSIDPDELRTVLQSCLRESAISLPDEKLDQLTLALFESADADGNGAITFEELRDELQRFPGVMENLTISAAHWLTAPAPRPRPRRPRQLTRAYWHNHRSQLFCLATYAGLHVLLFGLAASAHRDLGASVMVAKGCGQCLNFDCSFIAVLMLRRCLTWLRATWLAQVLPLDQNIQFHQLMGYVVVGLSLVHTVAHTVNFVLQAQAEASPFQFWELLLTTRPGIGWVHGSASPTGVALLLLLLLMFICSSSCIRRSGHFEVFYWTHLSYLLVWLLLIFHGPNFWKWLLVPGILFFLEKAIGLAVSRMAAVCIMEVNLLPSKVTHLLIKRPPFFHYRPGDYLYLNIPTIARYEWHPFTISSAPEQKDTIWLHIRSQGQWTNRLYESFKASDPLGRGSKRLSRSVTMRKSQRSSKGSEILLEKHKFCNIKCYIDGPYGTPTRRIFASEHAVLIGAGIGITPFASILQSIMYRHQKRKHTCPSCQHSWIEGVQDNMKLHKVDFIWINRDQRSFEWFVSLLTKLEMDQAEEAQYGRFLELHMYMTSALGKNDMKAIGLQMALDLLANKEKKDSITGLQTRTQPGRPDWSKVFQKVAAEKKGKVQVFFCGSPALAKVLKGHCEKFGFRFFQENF

[11] = A549 cell viability effects, profiling panel, calcein-AM fluorescence, 48 h, basal (AID 1162); conditions: higher = more signal; note: test concentration not given here
[12] = adipocyte viability effects, profiling panel, cell-based, 3T3-L1 adipocytes, calcein-AM fluorescence, 48 h, basal (AID 1163); conditions: 3T3-L1 adipocytes viability, higher = more signal; note: test concentration not given here
[13] = HepG2 cell viability effects, profiling panel, calcein-AM fluorescence, 48 h, basal (AID 1164); conditions: higher = more signal; note: test concentration not given here
[14] = MM1S cell viability effects, profiling panel, calcein-AM fluorescence, 48 h, basal (AID 1165); conditions: higher = more signal;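 note: viability of MM1S multiple myeloma cells under basal unstimulated conditions; test concentration not given here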
[15] = basal RPMI8226 viability, no added stimulus, profiling panel, cell-based, calcein-AM fluorescence, 48 h, PK04 Diversity Set (AID 1166); conditions: RPMI8226 myeloma viability, higher = more signal;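 note: cells grown under basal conditions without added stimulus; test concentration not given here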
[16] = basal HepG2 mitochondrial membrane potential changes, profiling panel, cell-based, JC-1 fluorescence, 24 h, 100 nL compound (AID 1167); conditions: higher = more signal; note: test concentration not given here
[17] = basal 3T3-L1 adipocyte mitochondrial potential changes, profiling panel, cell-based, JC-1 fluorescence, 3T3-L1 adipocytes, 24 h, 100 nL compound (AID 1168); conditions: JC-1 mitochondrial fluorescence, higher = more signal, called active from +8 up or from −8 down; note: test concentration not given here
[18] = basal RPMI8226 mitochondrial membrane potential changes, profiling panel, cell-based, JC-1 fluorescence, 24 h, 100 nL compound (AID 1169); conditions: RPMI8226 myeloma, JC-1 mitochondrial potential fluorescence, higher = more signal; note: test concentration not given here
[19] = basal MM1S mitochondrial membrane potential changes, profiling panel, cell-based, JC-1 fluorescence, 24 h, 100 nL compound (AID 1170); conditions: higher = more signal; note: test concentration not given here
[20] = A549 lung cancer cell viability effects, profiling panel, resazurin fluorescence, 24 h, PK04 Diversity Set (AID 1171); conditions: higher = more signal, called active from +8 up or from −8 down; note: test concentration not given here

SMILES	z-score [1]	composite z-score [2]	z-score [3]	z-score [4]	z-score [5]	z-score [6]	z-score [7]	z-score [8]	z-score [9]	z-score [10]	z-score [11]	z-score [12]	z-score [13]	z-score [14]	z-score [15]	z-score [16]	z-score [17]	z-score [18]	z-score [19]	z-score [20]
COc1ccc(CCNC(=O)[C@@]2(C)c3ccccc3C(=O)N(Cc3cc(C(F)(F)F)cc(C(F)(F)F)c3)[C@H]2c2ccc(CO)cc2)cc1	1.28 (inactive)	-0.216	8.19 (active)	0.566 (inactive)	1.85 (inactive)	-0.388 (inactive)	2.76	-3.19 (inactive)	-1.7 (inactive)	-2.75	0.0571	1.28	-0.23	-2.16	-3.99	1.11	-0.299 (inactive)	-0.428	0.783	0.616 (inactive)
C=CCNC(=O)[C@H]1[C@@H]2C(=O)O[C@@H](c3ccccc3)[C@@H](c3ccccc3)N2[C@@H](c2ccccc2OCCO)[C@]12C(=O)N(C(=O)OCCOC)c1ccccc12	-0.557 (inactive)	0.162	2.31 (inactive)	1.1 (inactive)	-0.337 (inactive)	0.973 (inactive)	0.015	1.14 (inactive)	0.676 (inactive)	0.348	-1.25	-0.575	-1.3	-3.05	-3.82	0.387	-0.49 (inactive)	-0.919	-1.19	-1.04 (inactive)
CCCC[C@H]1OB(O)C[C@H]2C1=C(COC)C[C@H]1C(=O)C=CC(=O)[C@H]12	0.685 (inactive)	-0.188	1.09 (inactive)	0.272 (inactive)	0.224 (inactive)	0.231 (inactive)	0.0946	-0.235 (inactive)	-0.663 (inactive)	-0.477	0.2	-0.0373	-0.0926	-3.25	-2.35	-2.01	-1.46 (inactive)	-0.59	-0.898	-0.347 (inactive)
CN(C)C(=O)[C@]1(Cc2ccccc2)N=C(c2ccc(OCCCO)cc2)O[C@@H]1c1ccccc1	-0.855 (inactive)	-0.13	28.8 (active)	23.9 (active)	-0.0356 (inactive)	2.51 (inactive)	-0.0744	0.945 (inactive)	-0.372 (inactive)	-1.73	-0.092	-0.577	0.846	-0.864	-1	0.0944	0.193 (inactive)	-1.11	-0.192	0.747 (inactive)
COC(=O)[C@@]1(Cc2ccccc2CN=[N+]=[N-])COC(c2ccc(OCCCO)cc2)=N1	-0.156 (inactive)	0.2	23.8 (active)	9.9 (active)	4.61 (inactive)	0.959 (inactive)	0.202	-3.07 (inactive)	-0.519 (inactive)	-3.18	-1.19	-0.19	-0.891	-3.53	-0.691	-2.15	-0.428 (inactive)	-1.01	0.515	-0.657 (inactive)
CN(C)CCCC[C@@H]1NC(=O)[C@H]2C[C@@H](C(=O)NCc3ccc(F)cc3)[C@@H](c3ccc(O)cc3)N2C1=O	0.104 (inactive)	0.364	1.2 (inactive)	-0.0251 (inactive)	-6.5 (inactive)	0.153 (inactive)	-0.449	0.0836 (inactive)	0.799 (inactive)	0.195	0.334	0.0359	-0.372	-0.0511	-0.23	1.28	-0.365 (inactive)	-0.152	0.195	0.377 (inactive)
CCN(CC)c1ccc(N2CC=CC34O[C@@H]5C=CCOC(=O)[C@@H]5[C@H]3C(=O)N(CCCO)[C@@H]4C2=O)cc1 (stereo not given in full)	1.33 (inactive)	0.027	0.246 (inactive)	-0.655 (inactive)	0.649 (inactive)	-1.36 (inactive)	4.3	-0.0266 (inactive)	-0.497 (inactive)	0.785	-0.0867	1.85	-0.244	1.8	0.28	0.432	0.604 (inactive)	0.19	0.536	-0.481 (inactive)
CCOC(=O)C1=C[C@@H](C(C)(C)C)N(S(=O)(=O)c2ccc(C)cc2)[C@H]1c1ccccc1Cl	-1.29 (inactive)	0.208	-0.747 (inactive)	0.627 (inactive)	-0.775 (inactive)	0.193 (inactive)	-0.535	-1.54 (inactive)	-0.44 (inactive)	0.1	-0.917	-1.16	-1.81	-0.991	-1.2	3.95	0.147 (inactive)	-0.822	-0.863	0.772 (inactive)
CCOC(=O)C1=C(C(=O)OCC)N(S(=O)(=O)CC[Si](C)(C)C)[C@H](c2ccccc2)CC1	-0.941 (inactive)	0.174	1.23 (inactive)	0.763 (inactive)	0.106 (inactive)	0.19 (inactive)	-0.405	-0.135 (inactive)	0.232 (inactive)	0.134	-2.6	-0.872	-2.78	-1.02	-4.13	3.63	-0.0617 (inactive)	-0.982	-3.04	0.571 (inactive)
COc1ccccc1CN1C(=O)c2ccccc2[C@](Cc2ccccc2I)(C(=O)NCCCN(C)C)[C@@H]1c1ccc(CO)cc1	-6.9 (inactive)	-0.275	2.8 (inactive)	-0.551 (inactive)	-5.31 (inactive)	-0.379 (inactive)	-2.54	-10.2 (active)	-4.81 (inactive)	-4.8	-4.38	-0.247	-5.12	-3.81	-4.39	-3.01	1.29 (inactive)	-1.03	-2.23	-7.15 (inactive)
CCC(CC)C(O)C1C=CC2C(=O)N(C)C(=O)C2N1N1CCCCC1 (stereo not given)	-1.65 (inactive)	0.361	1.41 (inactive)	0.787 (inactive)	0.156 (inactive)	0.729 (inactive)	-1.17	-0.893 (inactive)	-1.17 (inactive)	-1.35	-0.0236	-0.505	-0.502	-0.651	-0.521	-1.34	-0.115 (inactive)	0.153	-0.557	0.0051 (inactive)
Cc1ccccc1C(O)C1C=CC2C(=O)N(c3ccccc3)C(=O)C2N1Nc1ccccc1F (stereo not given)	-1.37 (inactive)	0.649	10.8 (active)	2.28 (inactive)	0.39 (inactive)	1.1 (inactive)	-1.16	-2.02 (inactive)	-5.43 (inactive)	-3.71	0.569	-0.522	-0.157	-0.584	-0.666	-2.82	-1.49 (inactive)	-0.0566	0.368	-0.425 (inactive)
COCCOC(=O)N1C(=O)[C@@]2(c3ccccc31)[C@H](C(=O)N1CCCCCCC1)[C@H]1C(=O)O[C@H](c3ccccc3)[C@H](c3ccccc3)N1[C@@H]2c1ccc(O)cc1	1.51 (inactive)	3.16	0.822 (inactive)	-0.0852 (inactive)	0.367 (inactive)	-0.0764 (inactive)	1.94	-3.28 (inactive)	-0.538 (inactive)	-4	0.452	0.688	1.11	-0.233	-1.54	-0.229	1.45 (inactive)	-0.564	-0.21	0.17 (inactive)
COC(=O)[C@@]1(CCC(=O)OC(C)(C)C)N=C(c2ccc(OCCCO)cc2)O[C@H]1c1ccccc1CN=[N+]=[N-]	-0.0301 (inactive)	0.437	21.3 (active)	6.25 (inactive)	0.765 (inactive)	1.4 (inactive)	-0.184	-1.47 (inactive)	-0.475 (inactive)	-0.802	-1.06	-1.3	-2.51	-3.2	-3.95	-1.7	-0.472 (inactive)	-1.12	-1.73	-0.227 (inactive)
COC(=O)[C@@]1(Cc2ccc(OC)cc2)[C@H]2c3cc(C(=O)N4CCCC4)n(CCc4ccc(OC)c(Br)c4)c3C[C@H]2CN1C(=O)c1ccccc1	-0.536 (inactive)	0.291	2.64 (inactive)	0.809 (inactive)	-0.0758 (inactive)	0.568 (inactive)	0.348	0.798 (inactive)	0.0418 (inactive)	-0.759	-0.572	-0.3	0.347	-0.245	-1.51	2.24	-0.641 (inactive)	-0.767	-0.569	0.568 (inactive)
C=C(COC)/C(=C/C[C@H](OC(=O)c1ccncc1)c1cccc(OCCO)c1)c1cnc2ccccc2c1	-0.223 (inactive)	0.317	9.54 (active)	0.936 (inactive)	0.426 (inactive)	0.431 (inactive)	0.231	-0.0605 (inactive)	0.24 (inactive)	-0.3	-0.0119	0.222	0.596	-2.77	-0.0229	0.327	-0.0487 (inactive)	0.568	-0.704	0.251 (inactive)
CCc1cccc(NC(=O)O[C@H]2[C@H](OC(=O)Nc3ccc4c(c3)OCO4)[C@H](OC(=O)Nc3ccc4c(c3)OCO4)[C@@H](OC)O[C@@H]2CO)c1	-0.128 (inactive)	0.349	18.2 (active)	2.63 (inactive)	1.73 (inactive)	1.18 (inactive)	0.921	-3.43 (inactive)	-1.11 (inactive)	-1.65	-1.45	1.16	-1.35	-2.42	-2.17	-1.56	0.248 (inactive)	-1.15	-1.18	-2.33 (inactive)
CC1(C)OC[C@@]23C=C(Br)[C@@H](C[C@H]12)[C@@]1(CO1)C3=O	-0.68 (inactive)	0.0557	-0.396 (inactive)	0.355 (inactive)	0.0349 (inactive)	-0.0371 (inactive)	-0.552	0.173 (inactive)	0.63 (inactive)	-0.278	0.0066	-0.588	-0.0344	-0.229	-0.215	-0.973	0.228 (inactive)	0.855	-0.151	-0.843 (inactive)
